# Granule exo inh: lytic granule exocytosis inhibition. TALL-104 LAMP-1 surface exposure, flow cytometry; cells stimulated with thapsigargin and PMA. inhibition, % at 10 µM. actives 0.66% (n = 360,000). AID 651702;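 active means inhibition above about 55%, limit read from the data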
# ABHD5-PLIN5 inh: blocks binding of human ABHD5 to perilipin-5 | Split G. princeps luciferase complementation, luminescence, 4 h | inhibition, % at 4 µM | AID 602281 | actives 0.78% (n = 360,000);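 active means inhibition above the mean inhibition across every tested compound plus 3 SD, cut at about 22% in these data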;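 further: 0% = DMSO only wells and the 100% control is not disclosed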
# Beta2AR agonist: agonists of human beta-2 adrenergic receptor inducing internalization; P07550; Am2.2-beta2AR cells, FAP receptor internalization, flow cytometry; response, % (no concentration beside the values); AID 504454; actives 0.43% (n = 340,000);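 active means response above a set limit, near 3 SD of response in nonfluorescent compounds, cut at about 42% in these data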
# NTR1 ag: activates human neurotensin receptor 1; P30989; NTR1-U2OS beta-arrestin-GFP spot imaging, agonist mode; activation, % at 20 µM; actives 0.17% (n = 330,000);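 active means activation at or above 40% of the spot to cytoplasm intensity ratio, with at least 20 cells analyzed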;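 further: 0% = DMSO without peptide and 100% = 100 nM NTR1 peptide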
# Target sequence (P30989 whole entry, looked up): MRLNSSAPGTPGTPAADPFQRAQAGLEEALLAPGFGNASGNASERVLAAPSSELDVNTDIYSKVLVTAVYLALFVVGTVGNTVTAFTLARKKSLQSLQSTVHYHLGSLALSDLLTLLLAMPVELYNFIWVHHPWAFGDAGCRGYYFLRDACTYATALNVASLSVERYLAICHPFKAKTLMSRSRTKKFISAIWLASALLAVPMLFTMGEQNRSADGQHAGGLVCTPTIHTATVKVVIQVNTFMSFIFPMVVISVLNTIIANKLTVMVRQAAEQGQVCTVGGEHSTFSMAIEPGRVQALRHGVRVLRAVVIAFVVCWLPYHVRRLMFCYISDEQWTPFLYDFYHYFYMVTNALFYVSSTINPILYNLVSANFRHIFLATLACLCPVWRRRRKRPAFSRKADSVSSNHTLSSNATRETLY
# m5-HT2A agonist: agonists of mouse serotonin 5-HT2A receptor (HTR2A); actives 0.66% (n = 360,000); activation, % at 7.6 µM; AID 624169; CHO-K1 mHTR2A beta-arrestin complementation, luminescence; percent of 30 µM serotonin response;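 active means activation above a run cutoff, the mean activation of all tested compounds plus 3 SD, cut at about 14% in these data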;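 further: 0% = plate median of compound wells and 100% = 30 µM serotonin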
# Exocytosis CP01: blocks lytic granule exocytosis | shares compounds with Granule exo inh | TALL-104 cells, LAMP-1 externalization, flow cytometry; stimulated with PMA plus thapsigargin | inhibition, % at 10 µM | actives 11% (n = 1,500); in the data active means inhibition above about 60%;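 further: 0% = stimulated vehicle wells and 100% = unstimulated wells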
# * hit, by the source's call; . = not tested or not shown. A selection: hits, their analogues and other compounds. The true share with any hit is near 2.3%.
SMILES,Granule exo inh,ABHD5-PLIN5 inh,Beta2AR agonist,NTR1 ag,m5-HT2A agonist,Exocytosis CP01
Cc1cccc(-n2ncc3c2CCCC3NC(=O)Cc2c(C)noc2C)c1C (configuration not stated),0.2,3.4,-1.1,0.2,-1.9,.
Cc1nnc(SCCn2c(N3CCC(Cc4ccccc4)CC3)nc3c2c(=O)[nH]c(=O)n3C)s1,.,.,.,12.4,.,.
CCCCn1c(NS(=O)(=O)c2ccc(C)cc2)c(S(=O)(=O)c2ccccc2)c2nc3ccccc3nc21,67.9*,-6.3,22.9,.,8.8,0.2
Cc1ccc2c(CN(C)Cc3ccc(OC(F)F)cc3)cc(=O)oc2c1C,83.5*,-12.0,2.2,4.5,-0.8,-12.3
COC(=O)c1ccc(CN2CCCC(C(=O)c3ccccc3OC)C2)cc1 (configuration not stated),1.1,-4.0,-2.2,3.3,1.6,.
Cc1onc(-c2c(F)cccc2Cl)c1C(=O)Nc1sc2c(c1C(N)=O)CCC2,56.2*,-0.5,-10.0,8.4,-3.9,6.6
CCOc1ccc(Br)cc1S(=O)(=O)Nc1cccc(S(=O)(=O)N2CCOCC2)c1,96.6*,6.8,-10.2,.,8.2,-13.8
CN(Cc1ccccc1)c1ncnc2sccc12,57.2*,7.3,-3.4,-0.1,5.2,-3.1
Cc1ccc(-c2ccccc2)n1-c1ccc(C(=O)O)cc1,-5.7,15.3,7.0,-0.5,0.1,.
O=C(COc1cccc2cccnc12)N1CCc2ccccc21,-3.1,6.2,-2.9,1.1,1.5,.
Cc1ccc(C)c(OCCCNCc2ccccc2)c1,22.0,8.2,10.5,-0.4,3.0,.
Cc1ccc(S(=O)(=O)Nc2ccc(F)cc2)cc1C(=O)N1CCOCC1,-3.6,-7.8,-0.8,-0.7,-1.5,.
O=C1/C(=C/c2cccnc2)Oc2cc(OS(=O)(=O)c3ccc(F)cc3)ccc21,0.6,1.2,14.2,30.6,1.7,.
CC(=O)NC(c1cccs1)c1cc(Cl)c2ccccc2c1O (configuration not stated),72.6*,-2.5,21.3,2.0,-3.8,-12.4
O=C(Nc1ccc2oc(-c3cccnc3)nc2c1)c1ccc(Br)o1,0.5,-2.2,-6.0,5.2,1.7,.
Brc1ccc(C[n+]2ccccc2)cc1,-2.1,2.6,-0.8,0.3,8.2,.
Cc1ccc(-c2cc(C(=O)Nc3cccnc3)c3ccccc3n2)o1,82.2*,21.5,8.5,2.0,5.4,-11.6
CCC(C)c1ccc(NC(=S)NCc2ccccc2OC)cc1 (configuration not stated),-2.6,-6.5,-0.8,.,-3.7,.
O=C(Cc1cccs1)Nc1cccc(-c2nc3cc4ccccc4cc3[nH]2)c1,65.6*,1.7,23.6,.,-6.6,21.5
CN(C)CCCN(C(=O)c1ccc(C(=O)c2ccccc2)cc1)c1nc2ccc(F)cc2s1,58.6*,10.0,18.5,15.9,-8.8,9.9
CN(C)S(=O)(=O)c1ccc(C(=O)Nc2ccc3nc(N4CCOCC4)sc3c2)cc1,1.6,10.9,-1.5,-1.6,12.4,.
C=C(C)Cn1c(-c2ccccc2)nc2ccccc21,-0.5,0.8,6.7,1.7,-3.5,.
c1ccc(C2(CN3CCNC[C@@H]3CC3CCCCC3)CC2)cc1,-8.6,3.9,7.5,-2.0,-2.6,.
C[C@@H]1CNC(=O)c2c(C(=O)NCC(=O)OC(C)(C)C)ncn21,0.8,-3.1,.,.,2.9,.
CCOc1ccc2nc(SC3CC(=O)N(c4ccc(C)cc4)C3=O)sc2c1 (configuration not stated),55.5*,-1.0,-2.5,4.3,6.3,-4.5
SMILES,Granule exo inh,ABHD5-PLIN5 inh,Beta2AR agonist,NTR1 ag,m5-HT2A agonist,Exocytosis CP01
Cc1ccc(OCc2ccc(Br)cc2)c([N+](=O)[O-])n1,.,.,.,3.0,.,.
O=C(C1CCN(S(=O)(=O)c2ccccc2)CC1)N1CCC1,1.2,-5.1,-5.4,1.6,5.5,.
Cc1ccc(C(=O)NCCN2CCOCC2)c(Cl)c1,55.7*,-4.1,10.1,0.5,3.3,-13.2
CCCCCc1c(-c2cccc(F)c2)ncn1CCc1ccccc1OC,55.5*,-3.4,.,.,-3.6,67.7*
O=c1c(Cl)c2oc3ccccc3nc-2c2ccccc12,101.7*,3.8,-89.7,0.5,2.1,77.0*
CC(C)Oc1ccc(C(=O)CCN2CCCCC2)cc1,95.0*,0.2,0.1,-1.2,4.9,5.1
CCc1ccc(CNC(=O)C2CCCN(c3nnc(C)c4c(C)n(-c5ccccc5)nc34)C2)cc1 (configuration not stated),57.7*,-2.3,5.4,19.9,0.7,87.2*
CCCS(=O)(=O)N1CCCC(C(=O)Oc2ccccc2Cl)C1 (configuration not stated),67.9*,3.8,-5.0,0.6,1.8,-14.3
Cc1ccc(Cc2c(C3CCCCC3)nc3c4ccccc4ccn23)cc1,-1.3,-11.9,.,.,-7.1,.
Cc1noc(C)c1S(=O)(=O)N(CC(=O)NC1CCC(C)CC1)c1ccc(C(C)C)cc1 (configuration not stated),72.4*,-4.5,0.4,2.4,4.9,-4.1
O=C1CCNc2c(Cl)cc(Cl)cc21,-7.3,5.5,-0.8,-0.7,-2.1,.
Cc1oc(-c2ccccc2)cc1C(=O)Nc1cccc(/C=C\C(=O)O)c1,0.9,14.8,-4.5,-0.8,-4.3,.
COc1cc(C(=O)N2CCCCC2c2cc(C(=O)NC(C)C)no2)cc(OC)c1C (configuration not stated),-1.4,-2.9,.,.,-3.8,.
CCNC(=S)Nc1ccc2ncoc2c1,2.6,13.5,6.9,0.4,5.3,.
CCN(CC)c1nc(C)nc2c1cnn2CCc1ccccc1,71.1*,-4.6,-5.8,0.9,1.1,-3.4
COc1ccc(S(=O)(=O)N2CC(=O)Nc3ccccc32)cc1Cl,-7.1,0.1,10.7,0.0,0.1,.
COc1ccc(C)cc1-n1nnnc1SC(C)C(=O)NC1CCCC1 (configuration not stated),-0.3,-6.6,-0.1,-1.4,-1.6,.
Cc1cccn2c(=O)c3cc(C(=O)NC4CCCCC4)c(=N)n(Cc4ccc(F)cc4)c3nc12,70.2*,-6.4,77.9*,14.2,-5.8,40.4
COc1ccccc1OCCn1cc(C(=O)C(C)C)c2ccccc21,59.7*,-15.4,1.6,3.7,6.6,-13.3
CCc1ccc2nc(N(CCCN(C)C)C(=O)c3ccc(S(=O)(=O)N4CCc5ccccc5C4)cc3)sc2c1,77.3*,20.0,34.9,30.1,0.3,86.8*
CCCCc1nc(N2CCN(C(=O)c3ccco3)CC2)c(C#N)c2c1CCCC2,79.4*,7.2,9.1,29.7,-4.2,21.9

# Assay outcomes (PubChem BioAssay)
